Records with an inconclusive call do not appear. Activity calls are given as the source filed them. How the source made its calls, unless noted: active means hit-call score of the fitted dose curve at least 0.9, where 1 is the maximum; inactive means score below 0.9.

Test [1] can be described thus: ATG_NFI_CIS: Attagene CIS-FACTORIAL HepG2 Assay for human Nuclear Factor I (NFI) (AID 2282989). Conditions: HepG2 cis-regulatory reporter, NFI response element transcription; actives raise or lower the signal. In short, it runs like this: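 HepG2 cells transiently transfected with cis-element-driven multiplexed reporter transcription units, dosed for 24 h. Reporter mRNA quantified by RT-PCR, fluorescent labelling, HpaI digestion and capillary electrophoresis; bidirectional fit versus DMSO baseline.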

Test [2] can be described thus: ATG_NF_kB_CIS: Attagene CIS-FACTORIAL HepG2 Assay for human Nuclear Factor Kappa B (NF-kB) (AID 2282991). The conditions noted are these: HepG2 Attagene cis-factorial NF-kB reporter mRNA; actives raise or lower the signal. In short, it runs like this: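 Multiplexed cis-reporter assay in transiently transfected HepG2. 24 h treatment; RNA isolated, RT-PCR, labelled fragments resolved by CE. DMSO baseline.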

A short description of test [3]: ATG_NRF2_ARE_CIS: Attagene CIS-FACTORIAL HepG2 Assay for human Nuclear Factor Erythroid 2 Related Factor 2 (NFR2) response to Antioxidant Response Elements (ARE) (AID 2282992). Conditions: HepG2 Attagene ARE/NRF2 reporter, transcription factor activity; actives raise or lower the signal. In short, it runs like this: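 Endogenous transcription factor activity read out as reporter transcript levels (RT-PCR plus capillary electrophoresis, fluorescence) in transiently transfected HepG2 cells. Measured at 24 h after dosing; gain or loss of signal fitted versus DMSO.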

Test [4] in a line: ATG_Oct_MLP_CIS: Attagene CIS-FACTORIAL HepG2 Assay for human Octamer-Binding Transcription Factor (Oct) (AID 2282993). The conditions noted are these: HepG2 Attagene cis-factorial Oct reporter, mRNA; actives raise or lower the signal. In short, it runs like this:
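HepG2 cells transiently transfected with cis-promoter-driven multiplexed reporter transcription units, dosed for 24 h. Reporter mRNA quantified by RT-PCR, fluorescent labelling, HpaI digestion and capillary electrophoresis; bidirectional fits versus DMSO baseline.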

For test [5], the target named is Cellular tumor antigen p53 (Homo sapiens) (UniProt P04637). The test is described as follows: ATG_p53_CIS: Attagene CIS-FACTORIAL HepG2 Assay for human p53 Transcription Factor (AID 2282994). Conditions: HepG2 p53 cis-element reporter, Attagene mRNA; actives raise or lower the signal. In short, it runs like this: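 Endogenous p53 activity read in transiently transfected HepG2 from a cis-element-driven reporter transcript after 24 h exposure. RNA reverse-transcribed, PCR-amplified, fluorescently labelled and sized by capillary electrophoresis; gain or loss fitted against DMSO baseline.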
Chain of Cellular tumor antigen p53 (Homo sapiens) (P04637 whole entry, looked up): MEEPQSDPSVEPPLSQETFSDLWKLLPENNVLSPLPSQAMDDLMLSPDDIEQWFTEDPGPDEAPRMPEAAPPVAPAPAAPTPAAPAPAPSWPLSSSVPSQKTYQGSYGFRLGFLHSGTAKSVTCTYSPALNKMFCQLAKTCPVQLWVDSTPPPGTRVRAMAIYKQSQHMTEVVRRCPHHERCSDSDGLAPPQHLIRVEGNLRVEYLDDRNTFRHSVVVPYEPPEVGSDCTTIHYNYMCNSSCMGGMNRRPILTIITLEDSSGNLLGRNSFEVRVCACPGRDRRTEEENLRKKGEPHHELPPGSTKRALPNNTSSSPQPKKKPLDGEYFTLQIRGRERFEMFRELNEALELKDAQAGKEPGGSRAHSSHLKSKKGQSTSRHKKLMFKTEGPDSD

Test [6] can be described thus: BSK_3C_TissueFactor: BioMAP Diversity Plus: 3C Assay for Tissue Factor Biomarker Activity (AID 2282997). Conditions: BioMAP 3C HUVEC, tissue factor biomarker readout; actives raise or lower the signal. In short, it runs like this: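 In this endothelial system, HUVEC are treated for 24 h and Tissue Factor is assessed by ELISA, normalised to DMSO.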
Test [7] in a line: BSK_3C_uPAR: BioMAP Diversity Plus: 3C Assay for Urokinase-type plasminogen activator receptor (uPAR) Biomarker Activity (AID 2282998). Conditions: BioMAP 3C HUVEC, uPAR biomarker ELISA; actives raise or lower the signal. In short, it runs like this:
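Human umbilical vein endothelial primary cells were exposed to test chemical for 24 h. Cell-surface uPAR was then quantified by ELISA, and responses were fitted bidirectionally against DMSO as negative control and baseline.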

Test [8] can be described thus: BSK_3C_VCAM1: BioMAP Diversity Plus: 3C Assay for Vascular cell adhesion molecule 1 (VCAM1) Biomarker Activity (AID 2282999). Conditions: BioMAP 3C HUVEC, VCAM1 ELISA, cytokine-stimulated; actives raise or lower the signal. In short, it runs like this: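 Activity fitted in both directions relative to DMSO, with ELISA measurement of the surface marker on primary HUVEC (3C) at 24 h post-treatment; parallel SRB staining (0.1% SRB, TCA-fixed, 560 nm) flagged overt cytotoxicity.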
(In general: In an ELISA, binding on a coated surface is turned into a signal by an enzyme label.)

Test [9] can be described thus: BSK_4H_Eotaxin3: BioMAP Diversity Plus: 4H Assay for Eotaxin 3 Biomarker Activity (AID 2283000).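 On outcome: CCL26 protein level quantified by ELISA in parallel with SRB cytotoxicity check.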 Conditions: primary human endothelial cells (HUVEC); actives raise or lower the signal. In short, it runs like this: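 ELISA quantitation of CCL26 (Eotaxin-3) protein from chemically dosed human vascular endothelial cells at 24 h; increases and decreases both scored relative to DMSO-treated baseline.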

Test [10] has as its target human Peroxisome Proliferator-activated Receptor delta (PPARd), PPARD (gene 5467) (UniProt Q03181). The test is described as follows: ATG_PPARd_TRANS: Attagene TRANS-FACTORIAL HepG2 Assay for human Peroxisome Proliferator-activated Receptor delta (PPARd) (AID 2283002; active means hit-call score of the fitted dose curve at least 0.9, where 1 is the maximum). In short, it runs like this:
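Transient HepG2 transfection (multiple GAL4-UAS RTUs, chimeric receptor-Gal4); 24 h dosing; total RNA → oligo(dT) RT → PCR → 6-FAM primer extension → HpaI cut → CE. Positive direction vs DMSO.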

Read-out in test [11]: Intercellular Adhesion Molecule 1 (ICAM1), ICAM1 (gene 3383)
The test is described as follows: BSK_3C_ICAM1: BioMAP Diversity Plus: 3C Assay for Intercellular Adhesion Molecule 1 (ICAM1) Biomarker Activity (AID 2283003). The conditions noted are these: primary human endothelial cells (HUVEC); actives raise or lower the signal. In short, it runs like this:
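ELISA readout of ICAM1 in human umbilical vein endothelial cells in the 3C system, taken 24 h post-dose. Gain or loss of signal versus DMSO was fitted in both directions, with SRB total-protein staining run in parallel.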

Test [12] in a line: BSK_3C_Proliferation: Cell Proliferation Assessment in the BioMAP Diversity Plus: 3C Assay (AID 2283006).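 On AC50: potency may reflect either rise or fall in cell number versus DMSO.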 The conditions noted are these: primary human endothelial cells (HUVEC). In short, it runs like this: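 Proliferation as total protein: sulforhodamine B (0.1%) stain of TCA-fixed subconfluent human umbilical vein endothelial cells, absorbance 560 nm, 48 h after dosing. Activity fitted in both directions against DMSO baseline.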

For test [13], the target named is Nuclear receptor subfamily 1 group I member 2 (Homo sapiens) (UniProt O75469). The test is described as follows: ATG_PXR_TRANS: Attagene TRANS-FACTORIAL HepG2 Assay for human Pregnane X Receptor (PXR) (AID 2283008; active means hit-call score of the fitted dose curve at least 0.9, where 1 is the maximum). In short, it runs like this:
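Transactivation by exogenous PXR–GAL4 fusion measured as reporter transcript induction after 24 h compound treatment of transfected human HepG2 cells. Read-out via RT-PCR and capillary electrophoresis of labelled fragments, fitted upward relative to DMSO.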

For test [14], the target named is human Peroxisome Proliferator-activated Receptor alpha (PPARa), PPARA (gene 5465) (UniProt Q07869). The test is described as follows: ATG_PPARa_TRANS: Attagene TRANS-FACTORIAL HepG2 Assay for human Peroxisome Proliferator-activated Receptor alpha (PPARa) (AID 2283001; active means hit-call score of the fitted dose curve at least 0.9, where 1 is the maximum). In short, it runs like this: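 Reporter transcripts quantified by RT-PCR plus capillary electrophoresis after 24 h treatment, fitted upward relative to DMSO. Cells: human HepG2 transiently carrying multiple GAL4-UAS reporter units driven by NR-Gal4 chimeras.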
Chain of human Peroxisome Proliferator-activated Receptor alpha (PPARa), PPARA (gene 5465) (Q07869 whole entry, looked up, the tested form may be a part): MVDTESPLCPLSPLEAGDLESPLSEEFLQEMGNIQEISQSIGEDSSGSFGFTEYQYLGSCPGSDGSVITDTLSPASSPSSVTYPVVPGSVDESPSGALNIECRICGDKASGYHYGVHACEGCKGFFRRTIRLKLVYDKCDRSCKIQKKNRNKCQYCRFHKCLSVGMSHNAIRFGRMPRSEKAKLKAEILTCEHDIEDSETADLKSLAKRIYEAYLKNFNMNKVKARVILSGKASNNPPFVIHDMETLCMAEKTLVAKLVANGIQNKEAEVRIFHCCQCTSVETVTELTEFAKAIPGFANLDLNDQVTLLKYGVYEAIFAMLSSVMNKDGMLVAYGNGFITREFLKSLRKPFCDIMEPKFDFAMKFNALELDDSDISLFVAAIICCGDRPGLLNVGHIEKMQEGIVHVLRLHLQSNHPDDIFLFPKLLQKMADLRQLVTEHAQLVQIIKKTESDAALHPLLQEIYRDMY

The target in test [15] is human RAR-related Orphan Receptor beta (RORb), RORB (gene 6096) (UniProt Q92753). The test is described as follows: ATG_RORb_TRANS: Attagene TRANS-FACTORIAL HepG2 Assay for human RAR-related Orphan Receptor beta (RORb) (AID 2283010; active means hit-call score of the fitted dose curve at least 0.9, where 1 is the maximum). In short, it runs like this: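 Read-out is reporter mRNA induction, quantified by RT-PCR with fluorescent capillary electrophoresis, 24 h post-dose in transiently transfected HepG2 expressing exogenous NR-Gal4 chimera. Activity fitted upward versus DMSO.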
Chain of human RAR-related Orphan Receptor beta (RORb), RORB (gene 6096) (Q92753 whole entry, looked up, the tested form may be a part): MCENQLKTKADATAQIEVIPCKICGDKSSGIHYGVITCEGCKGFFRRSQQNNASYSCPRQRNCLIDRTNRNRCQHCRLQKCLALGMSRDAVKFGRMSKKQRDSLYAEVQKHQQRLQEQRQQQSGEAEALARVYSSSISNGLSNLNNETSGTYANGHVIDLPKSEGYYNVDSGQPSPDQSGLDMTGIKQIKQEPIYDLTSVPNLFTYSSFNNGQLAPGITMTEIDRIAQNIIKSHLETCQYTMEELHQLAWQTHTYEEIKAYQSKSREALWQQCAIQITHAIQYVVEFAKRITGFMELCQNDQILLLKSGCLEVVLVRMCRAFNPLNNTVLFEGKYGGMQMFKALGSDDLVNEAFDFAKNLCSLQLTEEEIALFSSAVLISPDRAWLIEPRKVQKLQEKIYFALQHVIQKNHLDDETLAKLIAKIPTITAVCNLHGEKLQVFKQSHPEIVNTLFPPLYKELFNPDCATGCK

Test [16] addresses Retinoic acid receptor alpha (Homo sapiens) (UniProt P10276). The test is described as follows: ATG_RARa_TRANS: Attagene TRANS-FACTORIAL HepG2 Assay for human Retinoic Acid Receptor alpha (RARa) (AID 2283005; active means hit-call score of the fitted dose curve at least 0.9, where 1 is the maximum). In short, it runs like this: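 Reporter transcripts, measured by RT-PCR with fluorescent labeling and capillary electrophoresis after 24 h dosing, reflect activity of an exogenous human RARa–GAL4 fusion in transiently transfected HepG2. Fitted for increase relative to DMSO.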

Test [17] concerns the target human Retinoic Acid Receptor gamma (RARg), RARG (gene 5916) (UniProt P13631). Put plainly: ATG_RARg_TRANS: Attagene TRANS-FACTORIAL HepG2 Assay for human Retinoic Acid Receptor gamma (RARg) (AID 2283009; active means hit-call score of the fitted dose curve at least 0.9, where 1 is the maximum). In short, it runs like this:
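Transactivation of exogenous RARg-Gal4 fusion measured as reporter transcript induction after 24 h in transfected HepG2 cells. RNA reverse-transcribed, amplified, fluorescently labeled and resolved by capillary electrophoresis; increase relative to DMSO.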

For test [18], the target named is human Retinoic Acid Receptor beta (RARb), RARB (gene 5915) (UniProt P10826). The test is described as follows: ATG_RARb_TRANS: Attagene TRANS-FACTORIAL HepG2 Assay for human Retinoic Acid Receptor beta (AID 2283004; active means hit-call score of the fitted dose curve at least 0.9, where 1 is the maximum). In short, it runs like this: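 Fluorescent capillary-electrophoresis detection of GAL4-UAS reporter mRNA defines the endpoint, with induction over DMSO-treated wells scored as activity. Transiently transfected human hepatoma HepG2 cells expressing exogenous NR–Gal4 proteins are exposed to test chemicals for 24 h.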
Chain of human Retinoic Acid Receptor beta (RARb), RARB (gene 5915) (P10826 whole entry, looked up, the tested form may be a part): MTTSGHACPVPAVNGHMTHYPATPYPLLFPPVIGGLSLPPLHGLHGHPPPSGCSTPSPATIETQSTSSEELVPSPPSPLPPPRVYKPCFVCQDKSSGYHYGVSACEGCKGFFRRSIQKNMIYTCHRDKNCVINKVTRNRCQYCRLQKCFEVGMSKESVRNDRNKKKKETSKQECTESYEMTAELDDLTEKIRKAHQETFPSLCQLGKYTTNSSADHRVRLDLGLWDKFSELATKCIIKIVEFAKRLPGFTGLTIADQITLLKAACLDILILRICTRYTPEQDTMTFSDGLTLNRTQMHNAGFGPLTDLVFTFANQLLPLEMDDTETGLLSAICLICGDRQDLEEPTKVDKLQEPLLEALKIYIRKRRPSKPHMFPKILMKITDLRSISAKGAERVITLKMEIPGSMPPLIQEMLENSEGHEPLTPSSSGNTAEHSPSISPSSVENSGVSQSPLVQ

Test [19] addresses Peroxisome proliferator-activated receptor gamma (Homo sapiens) (UniProt P37231). Put plainly: ATG_PPARg_TRANS: Attagene TRANS-FACTORIAL HepG2 Assay for human Peroxisome Proliferator-activated Receptor-gamma (PPARg) (AID 2283007; active means hit-call score of the fitted dose curve at least 0.9, where 1 is the maximum). In short, it runs like this: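 Human hepatoma HepG2, transient MRTU transfection, 24 h treatment. mRNA reporter signal by RT-PCR plus capillary electrophoresis, fluorescence detection; fitted for increase over DMSO negative control.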

Chain of Retinoic acid receptor alpha (Homo sapiens) (P10276 whole entry, looked up, the tested form may be a part): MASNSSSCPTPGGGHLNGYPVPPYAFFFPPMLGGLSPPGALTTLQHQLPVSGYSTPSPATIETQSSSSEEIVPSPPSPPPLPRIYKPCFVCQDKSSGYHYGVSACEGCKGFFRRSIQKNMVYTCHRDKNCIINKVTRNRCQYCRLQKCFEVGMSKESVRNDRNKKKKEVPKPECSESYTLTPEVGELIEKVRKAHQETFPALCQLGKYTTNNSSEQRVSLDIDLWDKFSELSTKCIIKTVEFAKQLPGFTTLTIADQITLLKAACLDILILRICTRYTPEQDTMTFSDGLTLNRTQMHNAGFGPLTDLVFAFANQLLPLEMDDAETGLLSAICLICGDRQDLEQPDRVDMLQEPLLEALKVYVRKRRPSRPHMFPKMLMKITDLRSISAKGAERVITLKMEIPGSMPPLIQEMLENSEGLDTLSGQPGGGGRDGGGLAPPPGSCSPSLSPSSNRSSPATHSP
Chain of Nuclear receptor subfamily 1 group I member 2 (Homo sapiens) (O75469 whole entry, looked up, the tested form may be a part): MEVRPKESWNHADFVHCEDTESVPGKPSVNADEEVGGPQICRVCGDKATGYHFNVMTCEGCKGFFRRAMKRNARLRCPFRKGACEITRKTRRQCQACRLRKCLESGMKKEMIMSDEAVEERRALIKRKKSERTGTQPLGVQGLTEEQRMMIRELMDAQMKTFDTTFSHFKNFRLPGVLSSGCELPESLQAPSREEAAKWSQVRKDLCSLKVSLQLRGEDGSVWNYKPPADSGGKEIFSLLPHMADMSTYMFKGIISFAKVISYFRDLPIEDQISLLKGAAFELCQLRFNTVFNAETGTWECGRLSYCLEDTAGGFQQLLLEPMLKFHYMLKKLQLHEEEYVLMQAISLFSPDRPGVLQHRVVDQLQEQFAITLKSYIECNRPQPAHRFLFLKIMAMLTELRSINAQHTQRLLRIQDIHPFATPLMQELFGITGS
Chain of human Peroxisome Proliferator-activated Receptor delta (PPARd), PPARD (gene 5467) (Q03181 whole entry, looked up, the tested form may be a part): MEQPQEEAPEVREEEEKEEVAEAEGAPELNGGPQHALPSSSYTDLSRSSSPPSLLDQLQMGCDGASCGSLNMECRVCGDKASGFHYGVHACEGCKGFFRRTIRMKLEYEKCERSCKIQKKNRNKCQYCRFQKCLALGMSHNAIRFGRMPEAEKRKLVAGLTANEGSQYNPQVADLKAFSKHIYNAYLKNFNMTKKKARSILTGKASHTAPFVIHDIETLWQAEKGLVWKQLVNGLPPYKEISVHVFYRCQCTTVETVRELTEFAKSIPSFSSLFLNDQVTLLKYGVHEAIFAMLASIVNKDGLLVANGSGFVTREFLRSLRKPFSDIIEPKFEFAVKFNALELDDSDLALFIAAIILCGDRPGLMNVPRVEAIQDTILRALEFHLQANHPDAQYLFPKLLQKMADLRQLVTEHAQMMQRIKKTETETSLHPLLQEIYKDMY
Chain of human Retinoic Acid Receptor gamma (RARg), RARG (gene 5916) (P13631 whole entry, looked up, the tested form may be a part): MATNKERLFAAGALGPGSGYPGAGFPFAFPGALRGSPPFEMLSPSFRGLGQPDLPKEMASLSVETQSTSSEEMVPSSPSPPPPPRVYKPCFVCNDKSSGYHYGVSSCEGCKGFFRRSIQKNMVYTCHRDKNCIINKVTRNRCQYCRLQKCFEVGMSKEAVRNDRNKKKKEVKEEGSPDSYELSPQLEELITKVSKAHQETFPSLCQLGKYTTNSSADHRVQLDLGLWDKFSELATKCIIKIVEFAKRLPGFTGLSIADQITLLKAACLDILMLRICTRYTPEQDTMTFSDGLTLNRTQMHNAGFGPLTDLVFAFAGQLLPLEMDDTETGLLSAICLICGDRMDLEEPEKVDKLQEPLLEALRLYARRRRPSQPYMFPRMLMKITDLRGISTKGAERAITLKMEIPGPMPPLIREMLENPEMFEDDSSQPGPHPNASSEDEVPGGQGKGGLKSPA
Chain of Peroxisome proliferator-activated receptor gamma (Homo sapiens) (P37231 whole entry, looked up): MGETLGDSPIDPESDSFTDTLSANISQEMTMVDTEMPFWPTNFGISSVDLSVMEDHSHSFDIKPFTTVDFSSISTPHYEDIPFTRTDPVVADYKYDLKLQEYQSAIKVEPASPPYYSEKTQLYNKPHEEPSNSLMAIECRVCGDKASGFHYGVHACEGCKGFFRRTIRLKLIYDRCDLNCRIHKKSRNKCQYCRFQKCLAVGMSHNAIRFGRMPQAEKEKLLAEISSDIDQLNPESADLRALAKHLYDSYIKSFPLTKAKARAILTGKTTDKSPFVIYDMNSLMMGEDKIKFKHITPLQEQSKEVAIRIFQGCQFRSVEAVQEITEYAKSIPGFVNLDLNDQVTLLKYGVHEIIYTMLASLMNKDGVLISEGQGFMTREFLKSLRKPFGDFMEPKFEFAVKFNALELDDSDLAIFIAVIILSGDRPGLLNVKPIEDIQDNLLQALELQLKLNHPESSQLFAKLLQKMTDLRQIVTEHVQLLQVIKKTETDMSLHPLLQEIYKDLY

For the molecule `COC(=O)c1ccccc1S(=O)(=O)NC(=O)N(C)c1nc(C)nc(OC)n1`, the call in test [1], in test [2], in test [3], in test [4], in test [5] and in test [6] was inactive. For the same molecule, the result in test [7], in test [8], in test [9], in test [10], in test [11] and in test [12] was inactive. Also, in [13], the molecule was called inactive.
As for `CC(C)N(C(=O)COc1nnc(C(F)(F)F)s1)c1ccc(F)cc1`, the outcome in [1], in test [5], in test [6], in [7], in test [8] and in [9] was inactive. The molecule was called inactive in test [10], in test [11] and in test [12]. Moreover, the AC50 (as a rule, the midpoint of the concentration-response curve, whichever way the signal moves) in test [2] was 12.6 µM (active); in test [3], 20.7 µM (active); in [4], 17.2 µM (active); in test [13], 10.7 µM (active).
`CNC(=O)/C=C(\C)OP(=O)(OC)OC`: the molecule was classed as inactive in test [1], in test [3], in test [4], in [6], in test [7] and in [8]. Moreover, the result in test [9], in [14], in test [11], in [12], in test [13] and in [15] was inactive.
In the case of `Clc1ccccc1-c1nnc(-c2ccccc2Cl)nn1`, the outcome in test [1], in test [4], in test [6], in test [7], in test [8] and in test [9] was inactive. The result in test [10], in test [11], in [16], in test [13] and in test [17] was inactive. For the same molecule, the values for the AC50 in test [3] and in test [12] were 13.6 µM (active) and 11.7 µM (active), respectively.
Take `O=S1OCC2C(CO1)C1(Cl)C(Cl)=C(Cl)C2(Cl)C1(Cl)Cl` (configuration not stated): the call in [1], in test [2], in [3], in test [4], in test [5] and in test [14] was inactive. The call in [16] and in test [13] was inactive. The AC50 in [6] was 29 µM (active); in test [7], 15.9 µM (active); in test [8], 30.3 µM (active); in test [9], 30.9 µM (active); in [11], 33.9 µM (active); in test [12], 24.5 µM (active).
Consider `CNC(=O)Oc1cccc(N=CN(C)C)c1`, for which the AC50 in test [1] was 82.3 µM (active); in test [3], 50 µM (active); in test [4] it was 25.7 µM (active); in test [8], 29 µM (active). For the same molecule, the result in test [5], in test [6], in test [7], in test [9], in [14] and in test [10] was inactive. The result in test [11], in test [18], in test [16], in test [12], in test [19] and in test [13] was inactive. Moreover, in test [15], the molecule was called inactive.
As for `C#CCN1C(=O)COc2cc(F)c(N3C(=O)C4=C(CCCC4)C3=O)cc21`, the molecule was classed as inactive in test [1], in test [2], in test [4], in [6], in test [7] and in [8]. In addition, the result in test [9], in test [14], in test [11], in test [18], in test [16] and in test [12] was inactive. The molecule was classed as inactive in test [13] and in [17]. Besides, in test [3], the AC50 is 40.4 µM (active).
Regarding `O=C(Nc1ccccc1)Nc1cnns1`, the AC50 in [1] is 80.9 µM (active); in test [3], 50 µM (active); in [4], 71.8 µM (active); in test [12], 20 µM (active). The molecule was called inactive in [2], in [5], in test [6], in [7], in test [8] and in [9]. For the same molecule, the result in test [10], in test [11], in [18], in test [16] and in test [13] was inactive.

The record behind these values is PubChem BioAssay (EPA / NIEHS).
